# Data reported in PubChem BioAssay.
# “And” between values parts separate entries of the source, which are not always exact repeats. Equal entries are not always repeated. The source holds several records for some structures; these can differ, active in one and inactive in another. The source made the active and inactive calls. Cut-off read from the data, not from the text of the source, unless noted: active = inhibition above about 80%; inactive = the rest.
# Experiments:
# [1] = sensitizers of A549 cells to miR-34 induction, primary screen, imaging, A549 dox-inducible miR-34, nuclei and caspase counts (AID 1347080;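 active = compounds whose cell count with miR-34 switched on is under 0.7 times the count with it off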); settings: A549 miR-34 inducible, Hoechst nuclei count, 48 h
# [2] = survival rescue of mitochondrial mutant cells in low glucose, primary screen, MELAS cybrids, Rieske KO mouse fibroblasts, CellTiter-Glo (AID 1508586;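 active = mean z-score across replicates of 1.96 or higher in either the MELAS or the Rieske mutant cell line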;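 note: z relative to plate mean and SD of compound and empty wells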)
# [3] = LFS_MB_P medulloblastoma growth inhibition, cell-based, chromothripsis tumors, cisplatin or BGB combos (AID 1671449); settings: LFS_MB_P medulloblastoma cells;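 note: cells exposed for 96 hours; 0% = vehicle DMSO and 100% = killing by high DMSO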
# [4] = HDN33 neuroblastoma growth inhibition, cell-based, chromothripsis tumors, cisplatin or BGB combos (AID 1671450); settings: HDN33 neuroblastoma cells, stronger effect = higher value;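 note: cells exposed to compound for four days; 0% = vehicle DMSO and 100% = cell killing by high DMSO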
# [5] = ICB984 medulloblastoma cell growth inhibition, synergistic combos for chromothripsis tumors, cisplatin or BGB combos (AID 1671451; call rule not given here;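 note: cells exposed for 96 hours before readout; 0% = vehicle DMSO and 100% = killing by high DMSO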); settings: ICB984 medulloblastoma cells, drug combinations, stronger effect = higher value
# [6] = LFS_MB_1R medulloblastoma cell growth inhibition, synergistic combos for chromothripsis tumors, cisplatin or BGB combos (AID 1671452); settings: LFS_MB_1R medulloblastoma cells, stronger effect = higher value;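 note: cells exposed for 96 hours before readout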
# [7] = HTB85 osteosarcoma cell growth inhibition, synergistic combos for chromothripsis tumors, BGB or cisplatin IC20 combos (AID 1671453); settings: HTB85 osteosarcoma cells, drug combinations, stronger effect = higher value;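 note: cells exposed for 96 hours before readout; 0% = vehicle DMSO and 100% = high DMSO killing control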
# [8] = CRL2098 osteosarcoma cell growth inhibition, synergistic combos for chromothripsis tumors, BGB or cisplatin IC20 combos (AID 1671454); settings: CRL2098 osteosarcoma cells, drug combinations, stronger effect = higher value;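 note: cells exposed for 96 h before readout; 0% = vehicle DMSO and 100% = killing by high DMSO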
# [9] = HD-MB03 medulloblastoma cell growth inhibition, synergistic combos for chromothripsis tumors, BGB or cisplatin IC20 combos (AID 1671455; in the data active = inhibition above about 83%;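 note: 0% = vehicle DMSO and 100% = high DMSO as cytotoxic control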); settings: HD-MB03 medulloblastoma cells, stronger effect = higher value
# [10] = UWB1.289 ovarian carcinoma cell growth inhibition, synergistic combos for chromothripsis tumors, BGB or cisplatin combos (AID 1671456); settings: UWB1.289 ovarian carcinoma cells, stronger effect = higher value;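 note: cells exposed to compound for four days; 0% = vehicle DMSO and 100% = killing by high DMSO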
# [11] = LFS_MB_2R medulloblastoma cell growth inhibition, synergistic combos for chromothripsis tumors, cisplatin combos (AID 1671457); settings: LFS_MB_2R medulloblastoma cells, stronger effect = higher value;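 note: cells exposed to compound for four days before readout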
# [12] = MDA-MB-436 breast carcinoma cell growth inhibition, synergistic combos for chromothripsis tumors, BGB or cisplatin combos (AID 1671458; call rule not given here;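 note: cells exposed for 96 hours; 0% = vehicle DMSO and 100% = killing by high DMSO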); settings: MDA-MB-436 breast carcinoma growth inhibition, drug combinations, stronger effect = higher value
# [13] = UWB1.289_BRCA1 ovarian cancer growth, cell-based, BGB or cisplatin combinations (AID 1671459); settings: UWB1.289 BRCA1 ovarian carcinoma, drug combinations, stronger effect = higher value
# [14] = human astrocyte viability loss, single and combined drugs, cytotoxicity control for chromothriptic childhood tumor combination screen, cell-based, BGB or cisplatin IC20 combos (AID 1671460); settings: Human astrocytes, drug combinations, stronger effect = higher value;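 note: cells exposed to compounds for 96 hours before viability readout; 0% = vehicle and 100% = killing control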
# [15] = growth inhibition of BT084 medulloblastoma cells, cell-based, ICGC_MB145, cisplatin and BGB IC40 combos (AID 1671461); settings: drug combinations, stronger effect = higher value;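 note: cells exposed to drugs for 96 hours; 0% = vehicle DMSO and 100% = high DMSO full killing control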
# [16] = growth inhibition of RCMB18 medulloblastoma cells, cell-based, cisplatin and BGB IC40 combos (AID 1671462); settings: stronger effect = higher value;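 note: cells exposed to compound for four days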
# [17] = growth inhibition of CRL1545 osteosarcoma cells, cell-based, cisplatin and BGB IC20 combos (AID 1671464); settings: stronger effect = higher value;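 note: cells exposed to compound for 96 hours before readout; 0% = vehicle DMSO and 100% = high DMSO killing control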
# [18] = stronger effect = lower value, cell number ratio, induced over uninduced
# [19] = measured here: relative caspase fold change +Dox/-Dox
# [20] = measured here: total cells with miR-34 induction, stronger effect = lower value
# [21] = measured here: total cells without miR-34 induction
# [22] = MELAS cybrid survival, CellTiter-Glo 48 h, stronger effect = higher value
# [23] = Rieske KO mouse fibroblast survival, CellTiter-Glo 72 h
# [24] = at 0.5 µM, stronger effect = higher value
# [25] = measured here: combination with BGB IC20, at 0.005 µM
# [26] = measured here: combination with BGB IC40, at 0.005 µM
# [27] = measured here: combination with BGB IC40, at 0.05 µM
# [28] = measured here: combination with cisplatin, at 0.5 µM, stronger effect = higher value
# [29] = measured here: combination with cisplatin, at 5 µM, stronger effect = higher value
# [30] = measured here: with BGB IC20 combination, at 0.5 µM
# [31] = measured here: with cisplatin IC20 combination, at 0.5 µM
# [32] = measured here: 5 uM single agent, at 5 µM
# [33] = measured here: combination with cisplatin, at 0.5 µM
# [34] = measured here: combination with cisplatin, at 5 µM
smiles,measurement,setting,value
CC=C1NC(=O)C2CSSCCC=CC(CC(=O)NC(C(C)C)C(=O)N2)OC(=O)C(C(C)C)NC1=O (centres undefined),fold change,[1]; [18],0.776 (inactive)
same,fold change,[1]; [19],0.484
same,cell count,[1]; [20],596
same,cell count,[1]; [21],768
same,z-score,[2]; [22],0.102 (inactive)
same,z-score,[2]; [23],-3.68
same,inhibition,[3]; [24],-10.7% (inactive) and 88% (active)
same,inhibition,[3]; [25],24.5% and 60%
same,inhibition,[3]; [26],2.54% and 37.2%
same,inhibition,[3]; [27],74.1% and 67.4%
same,inhibition,[3]; [28],10.9% and 123%
same,inhibition,[3]; [29],118% and 111%
same,inhibition,"[4]; BGB combo, at 5 µM",99.8% and 99.9%
same,inhibition,[4]; at 0.5 µM,99.7% (active) and 99.8% (active)
same,inhibition,"[4]; cisplatin combo, at 5 µM",99.8% and 99.9%
same,inhibition,[4]; [30],99.7% and 99.8%
same,inhibition,[4]; [31],99.8% and 99.9%
same,inhibition,"[4]; single agent, at 5 µM",99.9%
same,inhibition,"[5]; BGB IC20 combo, at 0.005 µM",90.4% and 84.4%
same,inhibition,"[5]; BGB IC40 combo, at 0.005 µM",97.9% and 97.5%
same,inhibition,"[5]; BGB IC40 combo, at 0.05 µM",97% and 97.5%
same,inhibition,[5]; at 0.5 µM,-17.2% (inactive) and 63.7% (inactive)
same,inhibition,"[5]; cisplatin combo, at 0.05 µM",96.8% and 97.9%
same,inhibition,"[5]; cisplatin combo, at 0.5 µM",-7.95% and 70.2%
same,inhibition,"[5]; cisplatin combo, at 5 µM",85.1% and 97.2%
same,inhibition,[5]; [32],81.2% and 80.4%
same,inhibition,[6]; at 0.5 µM,95.1% (active) and 99.5% (active)
same,inhibition,[6]; [27],91.6% and 93.4%
same,inhibition,[6]; [33],100% and 110%
same,inhibition,[6]; [34],98.8% and 99.1%
same,inhibition,[7]; at 0.5 µM,99.8% (active)
same,inhibition,"[7]; measured here: with BGB IC20, at 0.5 µM",99.8%
same,inhibition,"[7]; measured here: with BGB IC20, at 5 µM",99.9%
same,inhibition,"[7]; measured here: with cisplatin IC20, at 0.5 µM",99.9% and 99.8%
same,inhibition,"[7]; measured here: with cisplatin IC20, at 5 µM",99.9%
same,inhibition,"[7]; single agent, at 5 µM",99.9%
same,inhibition,[8]; at 0.5 µM,94.7% (active) and 97.3% (active)
same,inhibition,"[8]; measured here: combination with BGB at IC20, at 0.5 µM",91% and 95.3%
same,inhibition,"[8]; measured here: combination with cisplatin at IC20, at 0.5 µM",96.7% and 99.1%
same,inhibition,[9]; at 0.5 µM,99.8% (active) and 99.9% (active)
same,inhibition,"[9]; measured here: combo with BGB at IC20, at 0.5 µM",99.8%
same,inhibition,"[9]; measured here: combo with cisplatin at IC20, at 0.5 µM",99.8% and 100%
same,inhibition,[10]; at 0.5 µM,97.4% (active) and 98.3% (active)
same,inhibition,"[10]; measured here: inhibition with BGB combination, at 0.05 µM",65.5% and 83.9%
same,inhibition,"[10]; measured here: inhibition with cisplatin combination, at 0.05 µM",79.2% and 89.7%
same,inhibition,[11]; at 0.5 µM,88.5% (active) and 90.2% (active)
same,inhibition,[11]; [33],99.4% and 104%
same,inhibition,[11]; [34],102% and 106%
same,inhibition,[12]; at 0.5 µM,71.3% (inactive) and 68.4% (inactive)
same,inhibition,"[12]; measured here: BGB combination, at 0.5 µM",57.2% and 55.5%
same,inhibition,"[12]; measured here: BGB combination, at 5 µM",70.4% and 77.6%
same,inhibition,"[12]; measured here: cisplatin combination, at 0.5 µM",73.2% and 67.4%
same,inhibition,"[12]; measured here: cisplatin combination, at 5 µM",84.8% and 85.1%
same,inhibition,"[13]; BGB combination, concentration series, at 5 µM",118% and 126%
same,inhibition,[13]; at 0.5 µM,106% (active) and 109% (active)
same,inhibition,"[13]; cisplatin combination, concentration series, at 5 µM",131% and 130%
same,inhibition,[14]; at 0.5 µM,102% (active) and 101% (active)
same,inhibition,"[14]; measured here: combo with BGB IC20, at 0.5 µM",105% and 103%
same,inhibition,"[14]; measured here: combo with cisplatin IC20, at 0.5 µM",101%
same,inhibition,[15]; at 0.5 µM,93.8% (active) and 102% (active)
same,inhibition,"[15]; cisplatin combination, at 0.5 µM",102% and 101%
same,inhibition,"[15]; cisplatin combination, at 5 µM",106%
same,inhibition,"[15]; measured here: BGB IC40 combination 0.05 uM, at 0.05 µM",99.6% and 96.6%
same,inhibition,"[15]; single agent, at 5 µM",106% and 108%
same,inhibition,[16]; at 0.5 µM,90.4% (active) and 89.4% (active)
same,inhibition,"[16]; cisplatin combo, at 5 µM",96% and 97.2%
same,inhibition,"[16]; measured here: BGB IC40 combination, at 0.05 µM",78.9% and 79.8%
same,inhibition,[16]; [33],92.6% and 90.7%
same,inhibition,"[16]; single agent, at 5 µM",96.6% and 90.8%
same,inhibition,[17]; at 0.5 µM,96% (active) and 96.3% (active)
same,inhibition,[17]; [30],97% and 96.3%
same,inhibition,[17]; [31],95.4% and 96.2%
same,inhibition,"[17]; single agent, at 0.05 µM",89.7% and 93.3%
same,inhibition,"[17]; single agent, at 5 µM",97.8% and 96.3%
O=c1ccn(C2OC(CO)C(O)C2O)c(=O)[nH]1 (centres undefined),fold change,[1]; [18],0.86 (inactive)
same,fold change,[1]; [19],0.784
same,cell count,[1]; [20],8240
same,cell count,[1]; [21],9580
same,z-score,[2]; [22],-0.15 (inactive)
same,z-score,[2]; [23],0.496
same,inhibition,[3]; [24],-8.26% (inactive) and 22% (inactive)
same,inhibition,[3]; [25],10.5% and -21.6%
same,inhibition,[3]; [26],8.95% and -30.9%
same,inhibition,[3]; [27],17.3% and -34.8%
same,inhibition,[3]; [28],37.5% and 6.75%
same,inhibition,[3]; [29],-10.3% and -15.6%
same,inhibition,"[4]; BGB combo, at 5 µM",17.7% and -13.8%
same,inhibition,[4]; at 0.5 µM,23.7% (inactive) and 2.11% (inactive)
same,inhibition,"[4]; cisplatin combo, at 5 µM",22% and -0.337%
same,inhibition,[4]; [30],17.2% and -17.5%
same,inhibition,[4]; [31],35.5% and -0.199%
same,inhibition,"[4]; single agent, at 5 µM",18.6% and -37.8%
same,inhibition,"[5]; BGB IC20 combo, at 0.005 µM",12.4% and 14.9%
same,inhibition,"[5]; BGB IC40 combo, at 0.005 µM",6.25% and -39.4%
same,inhibition,"[5]; BGB IC40 combo, at 0.05 µM",-7.22% and -39.4%
same,inhibition,[5]; at 0.5 µM,-8.08% (inactive) and -24.1% (inactive)
same,inhibition,"[5]; cisplatin combo, at 0.05 µM",-11.1% and -43.3%
same,inhibition,"[5]; cisplatin combo, at 0.5 µM",4.25% and -24.8%
same,inhibition,"[5]; cisplatin combo, at 5 µM",-7.38% and -52.9%
same,inhibition,[5]; [32],7.59% and -39.4%
same,inhibition,[6]; at 0.5 µM,-5.2% (inactive) and -14.4% (inactive)
same,inhibition,[6]; [27],-12.7% and -13.9%
same,inhibition,[6]; [33],-10% and 2.17%
same,inhibition,[6]; [34],-46% and -44.9%
